A selection: hits, their analogues and other compounds. The true share with any hit is near 13%.
Marburg entry inh: qHTS for inhibitors of binding or entry into cells for Marburg Virus. Marburg virus pseudotyped entry inhibition, cell reporter. Potency, µM (titrated, usually from 37.8 µM), without a hit: top-dose activity change, negative = inhibition, hits mostly inhibitors. 300,000 tested, 1.8% active; calls by dose curve; tested in HEK293 cells; also: potency is read from the fitted curve at half-maximal effect; % is scaled to controls: 0 for no effect and ±100 for the full control effect
CHX counter: Cycloheximide Counterscreen for Small Molecule Inhibitors of Shiga Toxin; cell reporter, cycloheximide protein synthesis inhibition counterscreen; max response, %; 300,000 tested, 12% active; in the data active = max response mostly above about 13%, no sharp cut-off; inactive = mostly below about 14%; also: read at 38.3 µM for the half of the compounds with a filed dose; 0% is about no effect
HCV inh: qHTS Assay for Inhibitors of Hepatitis C Virus (HCV); Huh7.5.1 HCVcc-Cre infection, luciferase reporter, 44 h; Potency, µM (series often up to 41.8 µM), for the others: at the top dose activity change, negative = inhibition, usual class: inhibitors; 340,000 tested, 3.4% active; active = well fitted inhibition curve with a large enough effect; inconclusive = small, poorly fitted or top-dose-only effect, or another doubt; inactive = no such curve, though single readings can be large or run the other way; also: potency is read from the fitted curve at half-maximal effect; % is scaled to controls: 0 for no effect and ±100 for the full control effect
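Compounds are dispensed onto cells plated 4 h earlier at 1,000 per well, with HCVcc-Cre virus (about 0.5 moi) added next. Following 44 h of culture, luminescent signal is measured for 15 sec after 15 min with substrate at room temperature.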
Shiga toxin inh: A qHTS for Small Molecule Inhibitors of Shiga Toxin; Vero cells, Shiga toxin protein synthesis inhibition reporter; inhibition, % at 38.7 µM; 290,000 tested, 9.2% active; AID 2315, 2010; in the data active = inhibition mostly above about 28%, no sharp cut-off; inactive = mostly below about 43%; also: 0% is about no effect
LASV entry inh: qHTS for Inhibitors of binding or entry into cells for Lassa Virus | Lassa virus pseudotype entry inhibition, cell reporter | Potency, µM (top dose mostly 37.9 µM), inactives show top-dose activity change, negative = inhibition, usual class: inhibitors | 300,000 tested, 1.2% active; calls by dose curve; tested in HEK293 cells; also: potency is read from the fitted curve at half-maximal effect; % is scaled to controls: 0 for no effect and ±100 for the full control effect; nearly all actives have a fitted effect of over 50% in size
FMDV inh: High Throughput Screening for Foot and Mouth Disease Virus Antivirals; 410,000 tested, 1.2% active; Potency, µM (doses to about 57.9 µM), for the others: top-dose activity change, negative = inhibition, usual class: inhibitors; FMDV antiviral cell-based qHTS; calls by dose curve; tested in HEK293T cells; also: read-out not given here; potency is read from the fitted curve at half-maximal effect; % is scaled to controls: 0 for no effect and ±100 for the full control effect; nearly all actives have a fitted effect of over 45% in size
An asterisk follows results filed as active; ! = not confirmed by another sample; [ ] = dose if it differs, or a comment.

Clc1ccc(Cn2c(/C=C/c3ccco3)nc3ccccc32)cc1 was read as Marburg entry inh inconclusive, CHX counter 215.6*, HCV inh inconclusive, Shiga toxin inh 187.4*, LASV entry inh -3.7% and FMDV inh -19.0%.
OCC1(CCc2ccccc2)CCCN(C/C=C/c2ccccc2)C1 (stereo not drawn) was read as Marburg entry inh inconclusive, CHX counter -1.6, HCV inh -11.8%, Shiga toxin inh -1.1, LASV entry inh -10.2%[46.1 µM] and FMDV inh 3.0%.
Screening COc1cc(/C=N/NC(=O)c2ccc(O)cc2)ccc1Oc1ccc([N+](=O)[O-])cn1 returned Marburg entry inh inconclusive, CHX counter 9.5, HCV inh inconclusive, Shiga toxin inh 16.8, LASV entry inh -14.4% and FMDV inh -19.9%.
`O=[N+]([O-])c1cc([N+](=O)[O-])c2c(=Nc3ccccc3)n(-c3ccccc3)n(O)c2c1` gave Marburg entry inh -7.6%[46.1 µM], CHX counter 8.6, HCV inh inconclusive, Shiga toxin inh 28.9, LASV entry inh inconclusive and FMDV inh inconclusive.
Screening CCCCNC(=S)N/N=C/c1ccc(C)s1 returned Marburg entry inh 0.5%, CHX counter 50.4*, HCV inh -19.2%, Shiga toxin inh 60.6*, LASV entry inh -17.4% and FMDV inh 16.8%.
CC(=O)c1ccc(OCc2cc(C(=O)N3CCN(c4ccccc4)CC3C)no2)cc1 (stereo not drawn) was read as CHX counter 47.7*, HCV inh 22.4µM*, Shiga toxin inh 53.1* and FMDV inh -7.5%.
NC(=O)c1c(NC(=S)Nc2ccccc2)sc2c1CCCC2 was read as Marburg entry inh inconclusive, CHX counter 6.9, HCV inh inconclusive, Shiga toxin inh 36.1, LASV entry inh -28.8% and FMDV inh 0.0%.
For Cc1cc(OCC(=O)Nc2ccncc2)cc(C)c1Cl the results were CHX counter -1.1, HCV inh 12.6µM*, Shiga toxin inh -16.3 and FMDV inh 7.9%.
Screening CCOC(=O)Nc1ccc2c(c1)C(=NNC(N)=S)c1ccccc1-2 returned Marburg entry inh 12.6µM*, HCV inh inconclusive, LASV entry inh inconclusive and FMDV inh inconclusive.
Screening COC(c1ccccc1)c1nnc(CCC(=O)N2CCCCCCC2)o1 (stereo not drawn) returned Marburg entry inh inconclusive, CHX counter 10.5*, HCV inh 6.2%, Shiga toxin inh 32.7, LASV entry inh 10.4%[46.1 µM] and FMDV inh 17.7%.
For Cc1c(OCC(F)(F)F)ccnc1CSc1nc2ccccc2[nH]1 the results were Marburg entry inh inconclusive, CHX counter 53.5*, HCV inh inconclusive, Shiga toxin inh 132.0*, LASV entry inh inconclusive and FMDV inh -26.9%.
`O=[N+]([O-])c1cccc(C2=NCCC(c3ccccc3)O2)c1` (stereo not drawn) gave Marburg entry inh 10.7%, CHX counter 4.6, HCV inh -1.7%, Shiga toxin inh 16.8, LASV entry inh -14.4% and FMDV inh inconclusive.
O=C(NCC1=C(c2cccc3ccccc23)C[C@@H]2CC[C@H]1N2Cc1ccco1)c1cccnc1 was read as FMDV inh 0.0%.
COc1ccc(/C=N/NC(=S)Nc2cc(C(F)(F)F)ccc2Cl)cc1 was read as Marburg entry inh inconclusive, CHX counter 7.1, HCV inh -13.1%, Shiga toxin inh 27.2, LASV entry inh inconclusive and FMDV inh 0.8%.
CC(=O)c1c(N2CCCC2)[nH]c(-c2ccccc2)nc1=S was read as Marburg entry inh -5.1%, CHX counter 1.1, HCV inh 22.4µM*, Shiga toxin inh -6.2, LASV entry inh -12.9% and FMDV inh -13.3%.
`O=[N+]([O-])c1ccccc1/C=N/OCc1ccccc1` gave Marburg entry inh inconclusive, CHX counter 30.8*, HCV inh -9.3%, Shiga toxin inh 104.4*, LASV entry inh inconclusive and FMDV inh 68.6%.
`CCN1C(=O)CCCc2ccccc21` gave Marburg entry inh inconclusive, CHX counter -1.1, HCV inh 18.3%, Shiga toxin inh -6.1, LASV entry inh -4.3%[46.1 µM] and FMDV inh 0.8%.
Screening CC(C)c1ccc(C(=O)CC2(O)C(=O)N(CN3CCOCC3)c3ccccc32)cc1 (stereo not drawn) returned Marburg entry inh 11.6%, CHX counter 38.7*, HCV inh -2.7%, Shiga toxin inh 64.2*, LASV entry inh 16.0% and FMDV inh 39.9%.
`Cc1ccnc(NC2(C(F)(F)F)N=C3SCCN3C2=O)c1` (stereo not drawn) gave Marburg entry inh inconclusive, CHX counter -2.1, HCV inh -13.5%, Shiga toxin inh -9.0, LASV entry inh 4.5% and FMDV inh 6.4%.
Cc1cc(C)n2c(Br)c(CSc3nc4ccccc4o3)nc2n1 was read as Marburg entry inh 20.5%, CHX counter 40.9*, HCV inh inconclusive, Shiga toxin inh 39.8, LASV entry inh -3.8% and FMDV inh 46.7%.
`CN(C)c1cccc(C(=O)Nc2nc3ccccc3[nH]2)c1` gave Marburg entry inh inconclusive, CHX counter 15.0*, HCV inh -21.5%, Shiga toxin inh 44.0, LASV entry inh inconclusive and FMDV inh -51.2%.
`CCN(CC)CCNC(=O)c1ccc2c(=O)n3nc(Nc4cccc(Cl)c4C)sc3nc2c1` gave LASV entry inh inconclusive and FMDV inh -0.9%.
Screening CSc1ccc(-c2nnn(Cc3ccc(C)cc3)n2)cc1 returned Marburg entry inh inconclusive, CHX counter 21.0*, HCV inh -23.0%, Shiga toxin inh 24.0, LASV entry inh -23.2% and FMDV inh 19.1%.
Screening CN(C)c1cccc(C(=O)NNC(=S)NC2CC3CCC2C3)c1 (stereo not drawn) returned Marburg entry inh inconclusive, CHX counter 31.5*, HCV inh 5.6%, Shiga toxin inh 55.6*, LASV entry inh -2.5% and FMDV inh 34.6%.
For O=[N+]([O-])c1ccc(/C=C/c2ccc3ccccc3n2)cc1 the results were Marburg entry inh inconclusive, CHX counter 20.7*, HCV inh -6.8%, Shiga toxin inh 30.0, LASV entry inh 2µM* and FMDV inh -65.5%.
For CCOc1cc2sc(N3CCC(C(=O)Nc4ccc(C(C)C)cc4)CC3)nc2cc1Br the results were Marburg entry inh inconclusive, CHX counter 55.9*, Shiga toxin inh 120.5* and FMDV inh 53.8%.
CCCCn1c(-c2ccncc2)nc2c1c(=O)[nH]c(=O)n2CC(C)C was read as Marburg entry inh inconclusive, CHX counter -3.4, HCV inh -0.2%, Shiga toxin inh 8.9, LASV entry inh 16.6% and FMDV inh -23.6%.
C/C(N)=C(/C#N)C(=O)COC(=O)c1cc(-c2cccc3ccccc23)nc2ccccc12 was read as Marburg entry inh -22.2%, CHX counter 7.9, HCV inh inconclusive, Shiga toxin inh -11.0, LASV entry inh -24.4% and FMDV inh -19.7%.
COc1ccc(NC(=O)/C(C#N)=C/c2ccc(Br)o2)cc1 was read as Marburg entry inh inconclusive, CHX counter 21.7*, HCV inh 23.7%, Shiga toxin inh 52.1*, LASV entry inh inconclusive and FMDV inh 43.5%.
